D2 ag-1: activates the human D2 dopamine receptor; AID 624465; DiscoveRx PathHunter D2 beta-arrestin, luminescence, 90 min; 100% = 57 uM dopamine signal; P14416; activation, % (concentration not given with the values); hit rate 0.084% among 360,000; in the data active means activation above about 40%; inconclusive means between about 15% and that limit
Target sequence (P14416 whole entry, looked up): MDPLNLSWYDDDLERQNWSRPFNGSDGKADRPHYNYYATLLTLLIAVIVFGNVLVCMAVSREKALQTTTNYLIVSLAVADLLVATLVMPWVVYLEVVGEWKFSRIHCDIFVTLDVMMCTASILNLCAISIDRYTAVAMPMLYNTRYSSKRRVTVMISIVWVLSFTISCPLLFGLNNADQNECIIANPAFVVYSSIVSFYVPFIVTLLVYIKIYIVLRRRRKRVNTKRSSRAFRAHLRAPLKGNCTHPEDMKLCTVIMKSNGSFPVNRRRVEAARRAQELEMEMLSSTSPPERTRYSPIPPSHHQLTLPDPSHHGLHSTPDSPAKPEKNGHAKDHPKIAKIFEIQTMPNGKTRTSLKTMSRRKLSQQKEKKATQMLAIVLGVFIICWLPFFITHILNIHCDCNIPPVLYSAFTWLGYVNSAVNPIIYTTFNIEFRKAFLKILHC
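DiscoveRx PathHunter D2 beta-arrestin cells (2,100/well) attached overnight, then compound-stimulated 90 min at 37 C in HBSS/10 mM HEPES/0.1% Tween-20 buffer; beta-galactosidase complementation read by luminescence after 1 h at ambient temperature. Dopamine 57 uM final (EC100) as control.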
D2 PAM-1: positive allosteric modulators of human D2 dopamine receptor; HEK293 T-REx D2, calcium flux, EC20 dopamine potentiation; P14416; hit rate 0.34% among 340,000; potentiation, % at 10 µM; AID 485347;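 active means potentiation over 3 SD above the plate norm, cut at about 30% in these data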; further: 0% is about no effect
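Tetracycline-induced HEK293 T-REx cells force-coupled to calcium signalling expressed D2; compounds were pin-added after a 10 s baseline, read kinetically 180 s, then an EC20 dopamine challenge followed with a further 180 s calcium read.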
D2 antagonist: antagonizes the human D2 dopamine receptor. hit rate 2% among 340,000. AID 485344. HEK293 TREx D2 cells, calcium flux, dopamine EC80. inhibition, % at 10 µM; in the data active means inhibition above about 30%; inactive means below that, where a call was filed; further: 0% is about no effect
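Antagonism is scored as inhibition of an EC80 dopamine-evoked calcium signal in a force-coupled, tetracycline-inducible HEK293 T-REx D2 line, with compound present 180 s before agonist.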
D2 ag-2: D2 dopamine receptor (human) agonism; hit rate 0.53% among 340,000; HEK293 T-REx D2 cells, calcium flux agonist mode; activation, % at 2 µM;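 active means activation over 3 SD above normal in the single-dose calcium agonist read, cut at about 30% in these data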; further: 0% is about no effect
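Calcium-flux readout, 1 cycle/sec over 180 s following compound pin transfer, in inducible HEK293 Trex D2 cells (force-coupled); dopamine controls included. Positive calcium responses during this window marked compounds as potential agonists.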
D2 PAM-2: human D2 receptor positive allosteric modulation | P14416 | DiscoveRx D2 beta-arrestin cells, luminescence, 90 min; 100% = 57 uM dopamine signal | potentiation, % (test concentration not listed) | hit rate 0.23% among 360,000 | AID 624464; in the data active means potentiation above about 50%; inconclusive means mostly about 30% to 49%
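PathHunter D2 cells, attached overnight at 37 deg C, received compound in DMSO plus dopamine at EC20 (50 nM final) for 90 min at 37 deg C. Beta-arrestin recruitment was read as luminescence after 1 h with detection reagent at ambient temperature.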
Starred values were filed as active, the others as inactive; ? = inconclusive; . = not tested or not shown. An excerpt weighted towards active compounds, which were near 2.4% of everything screened.

SMILES | D2 ag-1 | D2 PAM-1 | D2 antagonist | D2 ag-2 | D2 PAM-2
COc1ccccc1-n1cnc2c(c1=O)c1nc3ccccc3nc1n2-c1ccc(C)cc1 | -4 | 33* | -24 | -2 | -14
COc1ccc(CCNC(=S)NC2CCN(Cc3ccccc3)CC2)cc1 | -2 | -29 | 71* | 1 | -19
COc1ccc(Cn2c(C(=O)O)c(CNCCc3cccs3)c3ccc(C)cc32)cc1 | . | 2 | . | 0 | .
CCC(=O)Nc1cccc(-c2csc(-c3ccccc3)n2)c1 | -4 | 6 | 38* | 0 | -3
COc1ccc(S(=O)(=O)/C(C#N)=C/Nc2ccccc2F)cc1 | 1 | -2 | 40* | 0 | -6
Cc1ccc(C)c(NC(=O)C(=O)NCCc2csc3nc(-c4ccccc4C)nn23)c1 | . | 3 | . | 0 | .
CSc1ccc(/C=N/n2c(C)nnc2C)cc1 | -2 | 1 | 35* | 2 | 0
CCN1C(=O)CSc2ccc(C(=O)NCc3ccccc3OC)cc21 | -1 | 34* | -5 | 0 | -4
COc1ccc(NC(=O)NNC(=O)CCc2ccc(O)c(O)c2)cc1OC | 9 | -9 | -8 | 39* | 2
O=C(Nc1ccccc1)/C(=C/c1ccccc1)NC(=O)c1ccco1 | 4 | 3 | 30* | 1 | 14
CN1CCN(c2nc(-c3ccccc3)cc(C(F)(F)F)n2)CC1 | -3 | -7 | 75* | -1 | -36
COc1ccc(CCNC(=O)C(C)n2nc(C)c3sc4ccccc4c3c2=O)c(OC)c1 (stereo not drawn) | . | -10 | . | . | .
COc1ccc(-c2ccc(-c3nnc(Cc4ccc(OC)c(OC)c4)o3)cc2)cc1 | -2 | -8 | 30* | 0 | -2
COc1cccc(-c2c(C(=O)N/N=C(\C)c3ccco3)nnn2-c2nonc2N)c1 | -2 | 9 | 9 | 9 | -10
CN(C)S(=O)(=O)c1cc(NC(=O)Cn2ccsc2=N)ccc1Cl | 0 | -17 | -13 | 0 | 30
Cc1cc(C(N)=O)c2ccccc2n1 | 2 | -14 | 50* | -1 | 8
O=C(CSc1nc2c(c(=O)[nH]1)CCC2)Nc1ccccc1F | . | 6 | . | 0 | .
Cc1ccc(CN=c2c([N+](=O)[O-])nn(-c3ccc(Cl)cc3)n2O)cc1 | 1 | 2 | 11 | -1 | 5
COc1ccccc1C(=O)Nc1ccccc1C(=O)N1C(C)CCCC1C (stereo not drawn) | -3 | -2 | 48* | -1 | -6
COc1cc(C(=O)Nc2ccc(C)cc2)c2ccccc2n1 | 2 | 4 | 2 | 0 | -1
CCN1CCN(c2cc(C)c3cc(NC(=S)NCCCN4CCc5ccccc5C4)ccc3n2)CC1 | -3 | -32 | 53* | 1 | -14
COc1ccccc1Cn1c(-c2ccccc2OC)nc2ccccc21 | -2 | 10 | 22 | 1 | -10
COc1ccc(N(CC(=O)Nc2cccc(C(C)=O)c2)S(=O)(=O)c2ccccc2)c(OC)c1 | . | 1 | . | 0 | .
C[C@@H](NC(=O)CN(c1ccccc1)S(=O)(=O)N(C)C)c1ccccc1 | . | . | . | -1 | .
COc1ccc(/C=C/C(=O)Nc2ccccc2)cc1OC | -3 | -12 | 30* | -9 | -6
SMILES | D2 ag-1 | D2 PAM-1 | D2 antagonist | D2 ag-2 | D2 PAM-2
Cc1cc(C)cc(C(=O)OCC(=O)N2CCCCCC2)c1 | 1 | -23 | 42* | 0 | -1
CCOC(=O)C1=C(C)N(CCCCCC(=O)O)C(=O)NC1c1ccc([N+](=O)[O-])cc1 (stereo not drawn) | -5 | -18 | 8 | 31* | -10
Cc1ccccc1C(=O)NNC(=S)NC(=O)c1ccc(Cl)cc1Cl | -3 | -15 | 31* | 46* | -12
COc1ccc(C(=O)Nc2ccc(N3CCN(Cc4ccccc4)CC3)cc2)cc1 | -10 | -9 | 6 | 1 | 2
O=C(Nc1ccno1)Nc1ccc(Cl)cc1Cl | ? | 5 | -3 | 0 | 62*
COc1ccc(NC(=O)c2ccc(Br)c(S(=O)(=O)N3CCOCC3)c2)cc1 | -2 | 33* | -21 | 2 | 2
NS(=O)(=O)c1ccc(NC(=O)Cc2cccs2)cc1 | 5 | -3 | 39* | 1 | -2
COc1ccc(S(=O)(=O)N(CC(=O)NCc2ccncc2)c2ccc(C)cc2)cc1Br | -1 | 1 | 33* | 0 | -4
COCCn1cnc2c1c(=O)n(Cc1ccccc1C#N)c(=O)n2Cc1ccccc1 | -6 | 36* | -6 | 0 | -6
O=C(Nc1ccc2oc(-c3cccnc3)nc2c1)c1ccc(-c2cccc(OC(F)(F)F)c2)o1 | . | . | . | 1 | .
N/C(Cc1ccc([N+](=O)[O-])cc1)=N\OC(=O)Cc1ccc(Cl)cc1 | 3 | -9 | 10 | -1 | 26
CC1=C(c2ccc(C)cc2)S(=O)(=O)N(Cc2ccc(C(=O)Nc3ccc(F)cc3C)cc2)C1=O | . | 18 | . | 0 | .
COc1ccc(NC(=O)CSc2ccc(-c3ccccn3)nn2)cc1OC | 54* | 1 | -13 | 1 | ?
CCCCN(C(=O)Cc1cccc(F)c1)c1c(N)n(CCC)c(=O)[nH]c1=O | 0 | 6 | 37* | 2 | 0
CCOc1cc(C(=O)O/N=C(\N)c2ccc([N+](=O)[O-])cc2)cc(OCC)c1OCC | ? | 4 | -4 | 0 | 76*
CC1CCN(C(=O)Cn2cc(SCC(=O)NCc3ccc(F)cc3)c3ccccc32)CC1 | . | -1 | . | 1 | .
CC(=O)c1ccccc1OCCCCN1CCCCC1 | -5 | -28 | 58* | 2 | -5
O=C(CSc1ccc(-c2ccc(F)cc2)nn1)NCCc1ccccc1 | 0 | 3 | 5 | 0 | -7
Cc1cc(C)c(S(=O)(=O)N2CCN(C(=O)N3CCCCC3)CC2)c(C)c1 | -3 | 7 | 0 | 0 | 1
Cn1c(=S)[nH]c2scc(-c3cccs3)c2c1=O | 14 | . | . | . | 67*
Cc1cccc(OCc2ccc(-c3nc(C#N)c(N4CCC(C(N)=O)CC4)o3)o2)c1 | . | 17 | . | -2 | .
CCOc1cccc(C2c3[nH]c4ccccc4c3CCN2C(=O)Cc2cccc(OCC)c2OCC)c1 (stereo not drawn) | . | 18 | . | 0 | .
CCCCNC(=S)N(C)/N=C/c1ccc(F)cc1 | -1 | 7 | 91* | -2 | -21
CCN1C(=O)c2ccccc2Sc2ccc(C(=O)NCCCN3CCCCC3)cc21 | -4 | -12 | 25 | 0 | -33
Cc1cc(C)nc(N(C#N)Cc2ccccc2C)n1 | 0 | -3 | 50* | 0 | -5
CCOC(=O)c1ccc(NC(=O)c2nc[nH]c2C(=O)N2CCc3ccccc3C2)cc1 | -4 | -13 | 5 | 1 | -9
Cc1noc(C)c1CSc1nc2[nH]ncc2c(=O)n1-c1ccccc1 | -3 | 32* | -28 | 0 | -6
CCOc1ccc(NC(=O)c2cnn3c2NC(c2cccc(OC)c2)=CC3c2ccccc2)cc1 (stereo not drawn) | . | -12 | . | 0 | .
